Legend:
[1] = target: Calcium/calmodulin-dependent protein kinase type II subunit alpha (Homo sapiens) (UniProt Q9UQM7); conditions: at 1 µM;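 also: reported value is a mean percent inhibition of CAMK2A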
[2] = target: Calcium/calmodulin-dependent protein kinase type II subunit delta (Homo sapiens) (UniProt Q13557); conditions: at 0.1 µM
[3] = target: Calcium/calmodulin-dependent protein kinase type II subunit delta (Homo sapiens) (UniProt Q13557); conditions: at 1 µM
[4] = target: T1, Calcium/calmodulin-dependent protein kinase type IV (Homo sapiens) (UniProt Q16566); conditions: at 0.1 µM
T1 sequence (whole entry): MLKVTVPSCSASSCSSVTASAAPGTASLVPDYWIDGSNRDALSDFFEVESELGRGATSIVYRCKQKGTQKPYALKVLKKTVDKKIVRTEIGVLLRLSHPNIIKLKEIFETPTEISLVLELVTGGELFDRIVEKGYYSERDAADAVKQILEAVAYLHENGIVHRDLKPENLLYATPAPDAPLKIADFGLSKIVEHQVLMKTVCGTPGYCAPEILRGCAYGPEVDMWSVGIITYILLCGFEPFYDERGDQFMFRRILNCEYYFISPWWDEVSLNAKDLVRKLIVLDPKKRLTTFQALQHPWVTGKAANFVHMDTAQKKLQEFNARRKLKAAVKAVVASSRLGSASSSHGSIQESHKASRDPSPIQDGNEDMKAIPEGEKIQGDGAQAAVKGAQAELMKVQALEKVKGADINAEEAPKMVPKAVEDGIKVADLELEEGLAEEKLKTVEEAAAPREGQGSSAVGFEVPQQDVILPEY

[5] = target: T1, Calcium/calmodulin-dependent protein kinase type IV (Homo sapiens); conditions: at 1 µM
[6] = target: T2, Serine/threonine-protein kinase Chk1 (Homo sapiens) (UniProt O14757); conditions: at 0.1 µM
T2 sequence (whole entry): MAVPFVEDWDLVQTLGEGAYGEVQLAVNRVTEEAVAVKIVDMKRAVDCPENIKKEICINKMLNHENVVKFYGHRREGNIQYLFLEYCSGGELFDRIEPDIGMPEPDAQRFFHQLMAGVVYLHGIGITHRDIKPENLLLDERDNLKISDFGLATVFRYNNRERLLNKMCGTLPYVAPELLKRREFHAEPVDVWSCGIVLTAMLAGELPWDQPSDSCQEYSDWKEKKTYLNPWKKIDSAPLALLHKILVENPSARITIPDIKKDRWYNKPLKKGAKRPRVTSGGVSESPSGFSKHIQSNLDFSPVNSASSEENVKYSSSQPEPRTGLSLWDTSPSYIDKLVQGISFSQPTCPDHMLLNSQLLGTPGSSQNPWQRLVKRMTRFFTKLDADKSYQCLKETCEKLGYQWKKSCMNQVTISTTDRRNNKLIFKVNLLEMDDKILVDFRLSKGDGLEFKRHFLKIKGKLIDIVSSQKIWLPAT

[7] = target: T2, Serine/threonine-protein kinase Chk1 (Homo sapiens); conditions: at 1 µM
[8] = target: Serine/threonine-protein kinase Chk2 (Homo sapiens) (UniProt O96017); conditions: at 0.1 µM
[9] = target: Serine/threonine-protein kinase Chk2 (Homo sapiens) (UniProt O96017); conditions: at 1 µM
[10] = target: Death-associated protein kinase 1 (Homo sapiens) (UniProt P53355); conditions: at 0.1 µM
Chain of Death-associated protein kinase 1 (Homo sapiens) (P53355 whole entry, looked up): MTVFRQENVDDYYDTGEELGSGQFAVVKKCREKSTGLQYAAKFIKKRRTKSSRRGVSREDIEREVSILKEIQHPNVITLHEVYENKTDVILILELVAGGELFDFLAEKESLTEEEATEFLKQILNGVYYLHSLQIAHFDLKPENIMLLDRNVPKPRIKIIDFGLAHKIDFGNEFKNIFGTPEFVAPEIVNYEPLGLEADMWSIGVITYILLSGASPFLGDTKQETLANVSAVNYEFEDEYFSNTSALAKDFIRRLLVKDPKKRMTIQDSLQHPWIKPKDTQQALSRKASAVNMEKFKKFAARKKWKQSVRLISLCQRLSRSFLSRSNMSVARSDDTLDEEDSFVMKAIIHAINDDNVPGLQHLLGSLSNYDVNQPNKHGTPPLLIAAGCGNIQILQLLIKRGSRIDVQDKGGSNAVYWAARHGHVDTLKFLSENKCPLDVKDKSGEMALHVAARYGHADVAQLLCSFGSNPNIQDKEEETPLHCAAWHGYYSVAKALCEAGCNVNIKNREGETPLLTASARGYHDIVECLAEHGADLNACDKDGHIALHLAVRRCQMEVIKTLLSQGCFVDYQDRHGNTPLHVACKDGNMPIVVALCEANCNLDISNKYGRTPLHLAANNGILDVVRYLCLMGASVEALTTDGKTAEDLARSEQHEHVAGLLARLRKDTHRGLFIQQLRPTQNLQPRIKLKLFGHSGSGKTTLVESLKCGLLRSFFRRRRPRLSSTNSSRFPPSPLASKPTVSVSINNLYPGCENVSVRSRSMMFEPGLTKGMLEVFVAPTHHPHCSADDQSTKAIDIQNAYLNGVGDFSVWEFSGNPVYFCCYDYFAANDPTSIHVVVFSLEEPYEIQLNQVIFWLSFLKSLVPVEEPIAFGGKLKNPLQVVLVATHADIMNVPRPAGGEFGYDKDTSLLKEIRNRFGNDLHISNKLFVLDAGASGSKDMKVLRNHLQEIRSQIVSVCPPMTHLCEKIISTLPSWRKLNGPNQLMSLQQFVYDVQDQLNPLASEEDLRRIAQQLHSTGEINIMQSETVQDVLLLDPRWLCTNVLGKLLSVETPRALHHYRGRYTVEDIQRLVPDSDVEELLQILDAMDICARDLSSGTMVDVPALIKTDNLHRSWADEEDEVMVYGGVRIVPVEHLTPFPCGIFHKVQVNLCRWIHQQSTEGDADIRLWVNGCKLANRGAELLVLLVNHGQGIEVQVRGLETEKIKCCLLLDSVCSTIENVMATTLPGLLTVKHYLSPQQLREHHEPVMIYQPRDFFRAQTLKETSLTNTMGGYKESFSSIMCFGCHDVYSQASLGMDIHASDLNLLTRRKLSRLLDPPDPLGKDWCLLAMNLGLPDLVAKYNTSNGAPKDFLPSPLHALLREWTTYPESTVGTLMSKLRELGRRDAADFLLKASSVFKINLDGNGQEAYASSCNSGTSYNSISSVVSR

[11] = target: Death-associated protein kinase 1 (Homo sapiens) (UniProt P53355); conditions: at 1 µM
[12] = target: T3, Serine/threonine-protein kinase DCLK2 (Homo sapiens) (UniProt Q8N568); conditions: at 0.1 µM
T3 sequence (whole entry): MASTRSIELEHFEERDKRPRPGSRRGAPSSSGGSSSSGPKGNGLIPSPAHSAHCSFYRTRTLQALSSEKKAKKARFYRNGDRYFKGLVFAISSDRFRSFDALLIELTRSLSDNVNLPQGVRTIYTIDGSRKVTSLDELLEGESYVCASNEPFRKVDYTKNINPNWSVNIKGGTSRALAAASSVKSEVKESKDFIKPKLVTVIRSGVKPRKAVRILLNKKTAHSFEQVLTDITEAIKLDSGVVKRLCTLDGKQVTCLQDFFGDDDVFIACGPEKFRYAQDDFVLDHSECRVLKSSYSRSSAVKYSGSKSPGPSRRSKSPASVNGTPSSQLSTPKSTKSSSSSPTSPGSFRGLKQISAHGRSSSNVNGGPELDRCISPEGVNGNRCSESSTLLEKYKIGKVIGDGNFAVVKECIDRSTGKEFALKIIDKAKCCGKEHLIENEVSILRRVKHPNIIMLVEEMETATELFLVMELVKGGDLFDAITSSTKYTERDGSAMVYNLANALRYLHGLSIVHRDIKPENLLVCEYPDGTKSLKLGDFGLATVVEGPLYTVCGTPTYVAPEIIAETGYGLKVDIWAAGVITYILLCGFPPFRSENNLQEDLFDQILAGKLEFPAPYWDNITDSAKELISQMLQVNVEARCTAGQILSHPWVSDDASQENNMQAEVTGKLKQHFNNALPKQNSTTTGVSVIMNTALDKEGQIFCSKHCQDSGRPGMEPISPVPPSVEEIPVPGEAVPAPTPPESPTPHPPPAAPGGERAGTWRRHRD

[13] = target: T3, Serine/threonine-protein kinase DCLK2 (Homo sapiens); conditions: at 1 µM
[14] = target: MAP kinase-activated protein kinase 2 (Homo sapiens) (UniProt P49137); conditions: at 0.1 µM
Chain of MAP kinase-activated protein kinase 2 (Homo sapiens) (P49137 whole entry, looked up): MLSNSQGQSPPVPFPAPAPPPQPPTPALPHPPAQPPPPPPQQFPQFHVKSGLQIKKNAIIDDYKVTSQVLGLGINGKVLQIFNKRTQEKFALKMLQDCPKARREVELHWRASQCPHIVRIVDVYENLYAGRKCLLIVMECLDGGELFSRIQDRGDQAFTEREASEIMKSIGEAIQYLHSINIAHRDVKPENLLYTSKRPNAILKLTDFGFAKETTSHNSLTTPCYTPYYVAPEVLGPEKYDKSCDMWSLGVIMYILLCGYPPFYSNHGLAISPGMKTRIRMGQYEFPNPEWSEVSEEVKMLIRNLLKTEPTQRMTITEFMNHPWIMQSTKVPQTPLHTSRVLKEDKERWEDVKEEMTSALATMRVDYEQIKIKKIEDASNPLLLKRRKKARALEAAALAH

[15] = target: MAP kinase-activated protein kinase 2 (Homo sapiens) (UniProt P49137); conditions: at 1 µM
[16] = target: MAP kinase-activated protein kinase 3 (Homo sapiens) (UniProt Q16644); conditions: at 0.1 µM
Chain of MAP kinase-activated protein kinase 3 (Homo sapiens) (Q16644 whole entry, looked up): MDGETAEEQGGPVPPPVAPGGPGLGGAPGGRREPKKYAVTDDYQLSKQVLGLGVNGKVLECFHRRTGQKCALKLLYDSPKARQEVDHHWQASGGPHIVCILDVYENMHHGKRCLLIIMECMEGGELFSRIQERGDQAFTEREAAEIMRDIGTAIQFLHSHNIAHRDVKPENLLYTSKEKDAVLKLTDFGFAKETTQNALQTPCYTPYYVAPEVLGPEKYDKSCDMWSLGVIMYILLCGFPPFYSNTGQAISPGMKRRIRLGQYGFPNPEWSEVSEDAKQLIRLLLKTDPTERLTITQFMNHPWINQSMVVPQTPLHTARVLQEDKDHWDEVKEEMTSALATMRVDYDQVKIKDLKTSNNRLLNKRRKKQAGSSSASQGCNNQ

[17] = target: MAP kinase-activated protein kinase 3 (Homo sapiens) (UniProt Q16644); conditions: at 1 µM
[18] = target: Serine/threonine-protein kinase MARK1 (Homo sapiens) (UniProt Q9P0L2); conditions: at 0.1 µM
Chain of Serine/threonine-protein kinase MARK1 (Homo sapiens) (Q9P0L2 whole entry, looked up): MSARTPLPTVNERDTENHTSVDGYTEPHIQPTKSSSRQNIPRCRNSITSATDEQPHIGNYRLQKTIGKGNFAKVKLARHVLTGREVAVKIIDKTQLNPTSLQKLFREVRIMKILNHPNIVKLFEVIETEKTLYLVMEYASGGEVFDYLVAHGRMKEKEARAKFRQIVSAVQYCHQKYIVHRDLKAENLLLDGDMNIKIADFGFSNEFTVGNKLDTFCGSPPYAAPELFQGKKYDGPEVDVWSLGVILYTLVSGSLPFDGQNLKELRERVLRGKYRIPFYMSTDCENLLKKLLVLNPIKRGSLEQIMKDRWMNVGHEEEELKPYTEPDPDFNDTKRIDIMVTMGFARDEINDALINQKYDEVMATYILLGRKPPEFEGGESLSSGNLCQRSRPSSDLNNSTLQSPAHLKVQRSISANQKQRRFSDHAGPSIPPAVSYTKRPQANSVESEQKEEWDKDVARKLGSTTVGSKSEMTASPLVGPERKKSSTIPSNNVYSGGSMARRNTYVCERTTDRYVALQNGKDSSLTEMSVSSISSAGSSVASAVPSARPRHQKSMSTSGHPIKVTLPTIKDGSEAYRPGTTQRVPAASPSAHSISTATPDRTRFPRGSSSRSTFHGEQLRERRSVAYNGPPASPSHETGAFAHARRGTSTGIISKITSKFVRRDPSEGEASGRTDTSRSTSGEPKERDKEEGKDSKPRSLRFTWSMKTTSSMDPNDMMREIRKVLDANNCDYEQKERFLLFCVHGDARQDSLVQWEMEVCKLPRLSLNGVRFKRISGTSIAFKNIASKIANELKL

[19] = target: Serine/threonine-protein kinase MARK1 (Homo sapiens) (UniProt Q9P0L2); conditions: at 1 µM
[20] = target: MAP/microtubule affinity-regulating kinase 3 (Homo sapiens) (UniProt P27448); conditions: at 0.1 µM;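 also: mean percent inhibition of MARK3 kinase activity, measured within the GSK PKIS screening panel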
Chain of MAP/microtubule affinity-regulating kinase 3 (Homo sapiens) (P27448 whole entry, looked up): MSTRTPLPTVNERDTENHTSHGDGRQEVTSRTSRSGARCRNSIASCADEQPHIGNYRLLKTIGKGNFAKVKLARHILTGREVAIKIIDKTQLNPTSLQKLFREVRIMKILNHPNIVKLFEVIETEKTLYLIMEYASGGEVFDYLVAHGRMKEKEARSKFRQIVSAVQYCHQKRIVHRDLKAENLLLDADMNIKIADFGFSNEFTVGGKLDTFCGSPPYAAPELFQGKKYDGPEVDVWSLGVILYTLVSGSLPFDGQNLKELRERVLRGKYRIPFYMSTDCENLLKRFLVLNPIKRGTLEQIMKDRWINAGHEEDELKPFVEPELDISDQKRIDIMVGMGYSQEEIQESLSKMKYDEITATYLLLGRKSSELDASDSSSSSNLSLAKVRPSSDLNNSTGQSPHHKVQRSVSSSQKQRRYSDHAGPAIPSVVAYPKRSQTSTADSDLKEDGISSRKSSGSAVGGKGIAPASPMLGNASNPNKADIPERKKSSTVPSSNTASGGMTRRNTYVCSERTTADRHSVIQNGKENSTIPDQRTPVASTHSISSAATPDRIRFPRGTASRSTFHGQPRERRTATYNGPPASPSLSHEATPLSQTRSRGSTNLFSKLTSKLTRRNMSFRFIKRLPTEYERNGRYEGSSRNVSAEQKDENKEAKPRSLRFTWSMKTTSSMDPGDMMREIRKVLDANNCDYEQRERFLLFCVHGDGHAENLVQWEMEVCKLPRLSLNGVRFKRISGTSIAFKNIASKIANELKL

Chain of Calcium/calmodulin-dependent protein kinase type II subunit delta (Homo sapiens) (Q13557 whole entry): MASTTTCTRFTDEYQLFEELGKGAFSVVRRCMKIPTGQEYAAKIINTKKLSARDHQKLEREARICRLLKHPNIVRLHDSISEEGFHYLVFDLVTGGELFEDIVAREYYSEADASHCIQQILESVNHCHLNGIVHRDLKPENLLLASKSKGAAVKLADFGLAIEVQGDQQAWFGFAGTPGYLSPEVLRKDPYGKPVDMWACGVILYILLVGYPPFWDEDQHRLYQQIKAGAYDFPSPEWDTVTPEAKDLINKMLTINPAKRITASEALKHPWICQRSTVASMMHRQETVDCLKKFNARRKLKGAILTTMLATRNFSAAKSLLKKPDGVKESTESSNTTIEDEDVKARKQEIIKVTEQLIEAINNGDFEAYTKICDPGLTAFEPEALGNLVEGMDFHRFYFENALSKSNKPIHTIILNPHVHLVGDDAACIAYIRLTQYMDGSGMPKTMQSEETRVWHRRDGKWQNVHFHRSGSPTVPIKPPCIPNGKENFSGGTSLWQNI
Chain of Calcium/calmodulin-dependent protein kinase type II subunit alpha (Homo sapiens) (Q9UQM7 whole entry): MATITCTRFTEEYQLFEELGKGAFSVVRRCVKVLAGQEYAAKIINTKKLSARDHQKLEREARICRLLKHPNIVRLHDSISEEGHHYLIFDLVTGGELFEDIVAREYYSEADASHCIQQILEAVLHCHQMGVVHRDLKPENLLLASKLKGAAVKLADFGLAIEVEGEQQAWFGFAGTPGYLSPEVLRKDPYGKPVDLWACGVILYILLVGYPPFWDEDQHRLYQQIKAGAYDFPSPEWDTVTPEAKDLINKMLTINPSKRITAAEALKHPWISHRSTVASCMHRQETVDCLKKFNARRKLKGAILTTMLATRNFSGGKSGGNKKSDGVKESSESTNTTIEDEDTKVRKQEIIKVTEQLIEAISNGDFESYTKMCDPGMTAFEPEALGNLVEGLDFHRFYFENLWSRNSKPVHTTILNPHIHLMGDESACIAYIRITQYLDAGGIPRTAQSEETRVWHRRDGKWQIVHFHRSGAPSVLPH

| Compound | inhibition [1] | inhibition [2] | inhibition [3] | inhibition [4] | inhibition [5] | inhibition [6] | inhibition [7] | inhibition [8] | inhibition [9] | inhibition [10] | inhibition [11] | inhibition [12] | inhibition [13] | inhibition [14] | inhibition [15] | inhibition [16] | inhibition [17] | inhibition [18] | inhibition [19] | inhibition [20] |
| --- | --- | --- | --- | --- | --- | --- | --- | --- | --- | --- | --- | --- | --- | --- | --- | --- | --- | --- | --- | --- |
| N#Cc1c(NC(=O)c2cccc3ccccc23)sc2c1CCCC2 | 1.93% | 2.34% | 4.57% | 2.05% | 1.58% | 7.17% | 10.4% | 6.18% | 6.56% | 8.89% | 9.29% | 0.23% | 0.08% | 4.07% | 3.83% | 8.24% | 8.43% | 3.26% | 3.28% | 2.5% |
| Cn1cc(C=C2C(=O)Nc3cccnc32)c2ccccc21 | 3.18% | 2.44% | 6.23% | 0.47% | -0.07% | 0.66% | 7.2% | 2.65% | 15.6% | 2.44% | 7.28% | 0.87% | 3.71% | 0.71% | 1.83% | 2.19% | 5.11% | 3.55% | 9.52% | 4.73% |
| COC(=O)Nc1nc2cc(Oc3cccc(NC(=O)Nc4cc(C(F)(F)F)ccc4F)c3)ccc2[nH]1 | 0.78% | 0.53% | 0.94% | 1.37% | 0.22% | -2.61% | -1.51% | -0.85% | 0.45% | 0.43% | -0.6% | 5.45% | -0.15% | -0.06% | -0.64% | 0% | 1.82% | 1.21% | 1.49% | 0.8% |
| CCn1c(-c2nonc2N)nc2ccncc21 | 6.48% | 2.32% | 4.41% | 0.03% | 1.1% | 1.89% | 0.17% | 1.09% | 1.49% | 1.08% | 2.7% | -2.35% | -1.48% | -0.18% | 0.49% | 0.85% | 1.7% | 0.76% | -0.05% | 0.13% |
| CCn1c(-c2nonc2N)nc2cncc(C(=O)N3CC[C@H](N)C3)c21 | 3.64% | 4.1% | 4.33% | 1.7% | -0.55% | 4.56% | 6.37% | 1.1% | 1.86% | 5.74% | 8.64% | 0.17% | -0.36% | 1.77% | 1.78% | 3.01% | 4.01% | 4.67% | 12.8% | 3.75% |
| O=C1NC(=O)C(c2ccc(Cl)cc2)=C1Nc1ccc(Cl)c(C(=O)O)c1 | -3.46% | -2.31% | 1.44% | 0.68% | 0.51% | -0.04% | -1.22% | -2% | -1.93% | -1.53% | -1.43% | -1.2% | -0.41% | -1.23% | -1.83% | -0.48% | -1% | -0.68% | -0.26% | -0.12% |
| COc1cccc(-n2ncc3c(N/N=C/c4cccc(F)c4)ncnc32)c1 | 2.7% | 2.52% | 16.1% | 0.94% | 1.12% | 1.95% | 3.28% | 1.45% | 1.6% | -0.52% | -1.39% | -4.3% | 1.59% | -0.12% | 0.02% | 1.02% | 0.04% | 2.19% | 6.35% | 0.17% |
| CCn1c(-c2nonc2N)nc2c(C#CC(C)(C)O)nc(CN3CCCC3)cc21 | 0.03% | -0.33% | 1.82% | -3.55% | 1.55% | – | -2.45% | -1.49% | 0.49% | 0.05% | -0.31% | 6.66% | -1.42% | -0.49% | -0.42% | -1.48% | -0.59% | 4.99% | 12% | 4.42% |
| COc1cc2ncn(-c3cc(OCc4ccccc4Cl)c(C(N)=O)s3)c2cc1OC | -0.06% | 0.36% | 2.88% | 0.78% | 0.41% | -4.54% | -4.25% | -4.95% | -0.53% | -8.75% | – | -1.31% | 4.65% | -2.81% | -3.53% | -5.38% | -2.78% | 2.4% | 9.28% | 1.85% |
| CS(=O)(=O)CCNCc1nc(-c2ccc3ncnc(Nc4ccc(F)c(Cl)c4)c3c2)cs1 | 3.45% | 1.76% | 3.83% | -0.31% | 0.31% | 2.71% | 3.9% | -0.4% | 1.15% | 4.88% | 6.48% | 0.59% | – | 1.59% | 0.26% | 2.16% | 1.58% | 1.43% | 1.33% | 1.69% |
| CCn1c(-c2nonc2N)nc2cnc(Oc3cccc(NC(=O)c4ccc(OCCN5CCOCC5)cc4)c3)cc21 | 2.17% | 1.77% | 4% | 2.08% | 2.49% | -8.33% | 4.37% | 3.15% | 13.3% | -1.49% | -1.31% | 0.99% | 2.71% | 1.4% | 0.54% | 3.45% | 3.54% | 3.31% | 13.3% | 0.46% |
| Cc1nn(C)c2cc(N(C)c3ccnc(Nc4cccc(S(N)(=O)=O)c4)n3)ccc12 | 1.72% | 2.35% | 3.73% | 1.4% | 1.88% | 4.46% | 56% | 6.25% | 9.6% | 8.62% | 8.09% | 0.57% | 0.12% | 3.83% | 3.29% | 8.73% | 11% | 3.07% | 4.05% | 0.92% |
| CNC(=O)c1cncc(/C=C/c2c(Cl)cccc2Cl)c1 | 4.95% | 3.11% | 8.55% | 0.01% | 3.19% | 0.16% | 4.57% | 2.6% | 9.62% | 2.23% | 0.5% | -4.5% | -0.73% | 0.7% | 2.98% | 2.14% | 1.96% | 2.05% | 2.47% | 1.82% |
